In PubChem BioAssay:
Activity calls are given as the source filed them. Unless noted, the rule behind the calls is not given here.

Experiments:
[1] = compound effects on lung adenocarcinoma cell viability – A549, calcein-AM fluorescence, 48 h, basal, profiling panel (AID 1162); settings: higher = more signal; note: test concentration not given here
[2] = compound effects on differentiated 3T3-L1 adipocyte viability – cell-based, 3T3-L1 adipocytes, calcein-AM fluorescence, 48 h, basal, profiling panel (AID 1163); settings: 3T3-L1 adipocytes viability, higher = more signal; note: test concentration not given here
[3] = compound effects on hepatocellular carcinoma cell viability – HepG2, calcein-AM fluorescence, 48 h, basal, profiling panel (AID 1164); settings: higher = more signal; note: test concentration not given here
[4] = compound effects on multiple myeloma cell viability – MM1S, calcein-AM fluorescence, 48 h, basal, profiling panel (AID 1165); settings: higher = more signal;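 note: viability of MM1S multiple myeloma cells under basal unstimulated conditions; test concentration not given here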
[5] = calcein-AM signal in unstimulated myeloma cells – cell-based, calcein-AM fluorescence, 48 h, PK04 Diversity Set, profiling panel (AID 1166); settings: RPMI8226 myeloma viability, higher = more signal;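 note: cells grown under basal conditions without added stimulus; test concentration not given here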
[6] = JC-1 mitochondrial signal, unstimulated HepG2 cells – cell-based, JC-1 fluorescence, 24 h, 100 nL compound, profiling panel (AID 1167); settings: HepG2 mitochondrial potential, higher = more signal; note: test concentration not given here
[7] = JC-1 mitochondrial signal, unstimulated adipocytes – cell-based, JC-1 fluorescence, 3T3-L1 adipocytes, 24 h, 100 nL compound, profiling panel (AID 1168); settings: JC-1 mitochondrial fluorescence, higher = more signal, called active from +8 up or from −8 down; note: test concentration not given here
[8] = JC-1 mitochondrial signal, unstimulated myeloma cells – cell-based, JC-1 fluorescence, RPMI8226, 24 h, 100 nL compound, profiling panel (AID 1169); settings: JC-1 mitochondrial potential fluorescence, higher = more signal; note: test concentration not given here
[9] = JC-1 mitochondrial signal, unstimulated MM1S myeloma – cell-based, JC-1 fluorescence, 24 h, 100 nL compound, profiling panel (AID 1170); settings: MM1S mitochondrial potential, higher = more signal; note: test concentration not given here
[10] = resazurin metabolic signal in A549 cells – cell-based, resazurin fluorescence, 24 h, PK04 Diversity Set, profiling panel (AID 1171); settings: A549 viability, higher = more signal, called active from +8 up or from −8 down; note: test concentration not given here
[11] = resazurin metabolic signal in HepG2 cells – cell-based, resazurin fluorescence, 24 h, PK04 Diversity Set, profiling panel (AID 1172); settings: HepG2 viability, higher = more signal; note: test concentration not given here
[12] = budding yeast growth changes without added modifier – OD600, strain BY4716, 24 h, basal condition, primary screen (AID 1173); settings: S. cerevisiae BY4716 growth, OD600, 24 h; higher = more signal, called active from +8 up or from −8 down
[13] = viability profiling in MM1S myeloma cells – cell-based, resazurin fluorescence, basal, 24 h, PK04 Diversity Set, profiling panel (AID 1174); settings: higher = more signal, called active from +8 up or from −8 down; note: test concentration not given here
[14] = target: Dihydroorotate dehydrogenase (quinone), mitochondrial (Plasmodium falciparum (isolate 3D7)) (UniProt Q08210); experiment: inhibition of P. falciparum DHODH – biochemical, C-terminal His tag, absorbance 600 nm, primary screen (AID 1175); settings: PfDHODH enzyme, DCIP absorbance 600 nm; higher = more signal, called active from +8 up or from −8 down;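 note: recombinant parasite enzyme with a five histidine tag at its C terminus; test concentration not given here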
Chain of Dihydroorotate dehydrogenase (quinone), mitochondrial (Plasmodium falciparum (isolate 3D7)) (Q08210 whole entry, looked up): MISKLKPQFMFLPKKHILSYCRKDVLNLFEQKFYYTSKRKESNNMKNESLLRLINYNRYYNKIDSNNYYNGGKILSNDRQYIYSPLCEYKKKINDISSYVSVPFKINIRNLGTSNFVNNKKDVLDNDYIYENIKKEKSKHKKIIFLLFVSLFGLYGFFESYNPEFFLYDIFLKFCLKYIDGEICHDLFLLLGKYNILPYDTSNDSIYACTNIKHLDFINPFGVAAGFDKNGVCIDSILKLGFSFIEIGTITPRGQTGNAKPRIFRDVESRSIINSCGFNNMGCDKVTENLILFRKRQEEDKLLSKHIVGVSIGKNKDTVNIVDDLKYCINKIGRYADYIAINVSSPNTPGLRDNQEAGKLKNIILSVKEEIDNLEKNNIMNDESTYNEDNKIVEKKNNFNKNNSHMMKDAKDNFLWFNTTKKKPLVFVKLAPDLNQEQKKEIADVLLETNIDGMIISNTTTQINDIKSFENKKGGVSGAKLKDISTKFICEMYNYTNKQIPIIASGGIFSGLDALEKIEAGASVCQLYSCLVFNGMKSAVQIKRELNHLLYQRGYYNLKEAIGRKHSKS

[15] = inhibition of PAO1 biofilm formation – strain PAO1, LB-PBS medium, absorbance 600 nm, primary screen (AID 1176); note: test concentration not given here; settings: P. aeruginosa PAO1 growth/biofilm, A600, 12 h; higher = more signal
[16] = growth modulation of vineyard yeast isolate – strain RM11-1a, OD600, basal, 24 h, primary screen (AID 1177);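 note: cultures grown under basal conditions with no added stressor; test concentration not given here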; settings: S. cerevisiae RM11-1a growth, OD600, 24 h; higher = more signal, called active from +8 up or from −8 down
[17] = growth of efflux-deficient E. coli DRC39 – strain DRC39, OD650, 24 h, E. coli filamentation inducers, primary screen (AID 1178);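 note: growth measured as culture turbidity by optical density at 650 nm; test concentration not given here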; settings: E. coli DRC39 acrAB, higher = more signal, called active from +8 up or from −8 down
[18] = growth of efflux-deficient E. coli DRC39 – strain DRC39, OD650, 48 h, E. coli filamentation inducers, primary screen (AID 1179);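 note: screen aims at cell division blockers that make cells filament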; settings: E. coli DRC39 delta-acrAB growth, higher = more signal, called active from +8 up or from −8 down
[19] = viability profiling in RPMI8226 myeloma cells – cell-based, resazurin fluorescence, basal, 24 h, PK04 Diversity Set, profiling panel (AID 1180); settings: higher = more signal;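 note: RPMI8826 multiple myeloma cell line at 5000 cells per well; test concentration not given here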
[20] = target: E3 ubiquitin-protein ligase XIAP (Homo sapiens) (UniProt P98170); experiment: small molecules binding XIAP protein – biophysical, small-molecule microarray, fluorescence 635 nm, primary screen (AID 1181); settings: higher = more signal;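 note: score merges 667 nm emission and signal to noise over triplicate slides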
Chain of E3 ubiquitin-protein ligase XIAP (Homo sapiens) (P98170 whole entry, looked up): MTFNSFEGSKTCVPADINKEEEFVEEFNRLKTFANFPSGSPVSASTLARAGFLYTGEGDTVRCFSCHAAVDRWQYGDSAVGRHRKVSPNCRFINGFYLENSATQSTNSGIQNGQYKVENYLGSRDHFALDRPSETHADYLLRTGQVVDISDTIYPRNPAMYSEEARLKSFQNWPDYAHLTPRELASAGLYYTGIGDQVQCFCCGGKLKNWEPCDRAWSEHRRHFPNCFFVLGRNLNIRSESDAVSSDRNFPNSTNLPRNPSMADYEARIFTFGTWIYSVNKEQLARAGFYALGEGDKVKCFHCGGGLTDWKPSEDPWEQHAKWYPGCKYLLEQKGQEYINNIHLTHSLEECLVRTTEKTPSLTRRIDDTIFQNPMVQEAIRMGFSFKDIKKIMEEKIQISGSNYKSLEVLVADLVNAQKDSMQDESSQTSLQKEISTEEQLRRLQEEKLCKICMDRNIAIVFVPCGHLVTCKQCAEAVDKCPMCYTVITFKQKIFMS

SMILES	z-score [1]	z-score [2]	z-score [3]	z-score [4]	z-score [5]	z-score [6]	z-score [7]	z-score [8]	z-score [9]	z-score [10]	z-score [11]	z-score [12]	z-score [13]	composite z-score [14]	z-score [15]	z-score [16]	z-score [17]	z-score [18]	z-score [19]	composite z-score [20]
COCCOC(=O)N1C(=O)[C@@]2(c3cc(C#CC4(O)CCCCCC4)ccc31)[C@H](c1ccc(O)cc1)N1[C@H](c3ccccc3)[C@H](c3ccccc3)OC(=O)[C@H]1[C@@H]2C(=O)N1CCCCCCC1	0.717	-0.854	0.98	-0.615	-1.83	-0.442	-0.943 (inactive)	-1.01	0.0446	-0.178 (inactive)	0.0323	-0.525 (inactive)	0.341 (inactive)	-1.45 (inactive)	1.19 (inactive)	0.478 (inactive)	-0.298 (inactive)	0.625 (inactive)	-0.196	-0.0351
CC(C)N1C(=O)c2ccccc2[C@@H](C(=O)NCC(F)(F)F)[C@@H]1c1ccc(CO)cc1	0.346	-1.81	0.569	0.238	0.371	-0.0214	-0.516 (inactive)	-0.00189	0.0428	-0.0442 (inactive)	0.4	-0.102 (inactive)	0.0516 (inactive)	-0.262 (inactive)	-0.0807 (inactive)	0.436 (inactive)	-0.196 (inactive)	-0.484 (inactive)	0.236	-0.111
O=C1O[C@H](c2ccccc2)[C@H](c2ccccc2)N2[C@H]1[C@@H](C(=O)N1CCN(c3ncccn3)CC1)[C@]1(C(=O)Nc3ccc(C#CCCO)cc31)[C@H]2c1ccc(O)cc1	0.356	0.255	0.775	-0.0982	-0.26	-0.19	-0.501 (inactive)	-0.443	-0.0233	1.59 (inactive)	0.0071	0.298 (inactive)	0.34 (inactive)	0.438 (inactive)	0.462 (inactive)	0.254 (inactive)	-0.386 (inactive)	-0.395 (inactive)	0.186	-0.088
C[C@@H]1ON(c2ccc(I)cc2)[C@H](c2cccc(NC(=O)OCC3c4ccccc4-c4ccccc43)c2)[C@H]1C(=O)N1C(=O)OC[C@H]1Cc1ccccc1	1.25	0.575	0.671	-0.749	-0.326	-0.194	1.54 (inactive)	-1.19	1.78	0.623 (inactive)	0.742	-1.04 (inactive)	0.965 (inactive)	0.14 (inactive)	0.13 (inactive)	0.774 (inactive)	1.32 (inactive)	0.818 (inactive)	1.06	-0.412
CCCCCC1=C2CNC(CC(C)C)(C(=O)OC)C=C2C(C)C1=O (stereo not given)	-0.659	-0.707	0.468	-0.227	-1.12	0.745	-1.21 (inactive)	-0.324	-1.53	-0.683 (inactive)	-0.97	0.153 (inactive)	-1.2 (inactive)	-1.09 (inactive)	0.383 (inactive)	0.915 (inactive)	0.0841 (inactive)	0.501 (inactive)	-0.927	0.0907
O=C1C[C@@](C(=O)NCc2ccccc2)(c2ccc([N+](=O)[O-])cc2)[C@@H](c2ccc(CO)cc2)N1C1CCCCC1	0.691	1.34	2.22	0.406	0.956	2.33	1.58 (inactive)	-0.343	0.242	-0.685 (inactive)	-0.563	-0.517 (inactive)	-0.163 (inactive)	-1.58 (inactive)	-0.0654 (inactive)	-1.02 (inactive)	0.639 (inactive)	1.46 (inactive)	-0.0381	-0.031
C=C(CCCC)/C(=C/C[C@@H](OC(C)=O)c1ccc(CO)o1)c1cnc2ccccc2c1	0.159	1.04	-0.042	-1.56	-1.52	-0.462	-0.583 (inactive)	-0.133	-1.12	-1.29 (inactive)	-1.53	-0.293 (inactive)	-0.291 (inactive)	-6.85 (inactive)	0.0022 (inactive)	0.324 (inactive)	-1.1 (inactive)	-0.856 (inactive)	-0.521	0.1
[N-]=[N+]=Nc1ccccc1C[C@@]1(C(=O)NCc2ccccc2)N=C(c2ccc(OCCCO)cc2)O[C@@H]1c1ccccc1N=[N+]=[N-]	-1.58	1.31	-0.83	-3	-4.36	0.728	-0.182 (inactive)	-1.23	-0.936	-0.996 (inactive)	-0.664	-0.353 (inactive)	-2.18 (inactive)	0.366 (inactive)	0.689 (inactive)	0.105 (inactive)	0.969 (inactive)	-0.289 (inactive)	-2.89	-0.113
CC(C)C(CO)N1C(=O)[C@@H]2C3C(=O)OCCC/C=C\[C@H]3OC23C=CCN(Cc2ccccc2)C(=O)[C@@H]13 (stereo not given in full)	0.214	-0.0826	0.728	0.441	-0.0976	0.161	0.256 (inactive)	-0.687	0.942	0.777 (inactive)	0.49	-0.612 (inactive)	0.607 (inactive)	-0.479 (inactive)	-1.03 (inactive)	-0.0566 (inactive)	1.15 (inactive)	0.755 (inactive)	1.14	-0.166
